Among the data in PubChem BioAssay are fold change values, retold here.

Several values for one entry are separate records, joined by “and”; a condition that tells them apart may be missing. Equal entries are not always repeated.

The assay can be described thus: sensitizers of A549 cells to miR-34 induction, primary screen, imaging, A549 dox-inducible miR-34, nuclei and caspase counts (AID 1347080). Also: test concentration not given here. The conditions noted are these: A549 miR-34 inducible, Hoechst nuclei count, 48 h; measured here: relative caspase fold change +Dox/-Dox.
For the molecule `N#C/C(=C\c1ccc(O)c(O)c1)C(=O)c1ccc(O)c(O)c1`, the fold change came to 1.26.
The result for `N=C(N)SCCc1cccc(CCSC(=N)N)c1` reads 0.632.
For the molecule `COC(=O)[C@H]1[C@H]2C[C@@H]3c4[nH]c5cc(OC)ccc5c4CCN3C[C@H]2C[C@@H](OC(=O)/C=C/c2cc(OC)c(OC)c(OC)c2)[C@@H]1OC`, the fold change was found to be 1.32.
Next, `Oc1ccc(Cn2cc[nH]c2=S)cc1`: 1.11.
On to `CNc1ncnc2c1ncn2[C@H]1C[C@H](OP(=O)(O)O)[C@@H](COP(=O)(O)O)O1`, for which the fold change is 1.03.
Next, `Cc1nc(N=Nc2cc(S(=O)(=O)O)c3cc([N+](=O)[O-])cc(S(=O)(=O)O)c3c2)c(COP(=O)(O)O)c(C=O)c1O`: 1.61; `COc1c(N2CC3CCCNC3C2)c(F)cc2c(=O)c(C(=O)O)cn(C3CC3)c12` (stereo not given): 1.2; `NC(=S)c1ccc[n+]([C@@H]2O[C@@H](COP(=O)([O-])OP(=O)(O)OC[C@H]3O[C@@H](n4cnc5c(N)ncnc54)C(OP(=O)(O)O)[C@H]3O)C(O)C2O)c1` (stereo not given in full): 1.17.
For `Cc1ccc2c(c1)C(N1CCN(C)CC1)=Nc1cccnc1N2`, the fold change was determined as 1.15.
Regarding `NC(N)=N[C@@H](CCC(=O)O)C(=O)O`, the fold change was 1.36 and 1.31.
Next, `COc1cc(=O)n(C)c2c(OCC(O)C(C)(C)O)cccc12` (stereo not given): 1.04; `N=S(=O)(O)Cc1noc2ccccc12`: 2.62.
Next, `O=C(O)CCC/C=C\C[C@@H]1[C@@H](/C=C/[C@H](O)C2Cc3ccccc3C2)[C@@H](F)C[C@@H]1O`: 1.71 and 1.08; `Cc1ccc(NC(=O)CCCCCC(=O)Nc2ccccc2N)cc1`: 1.02.
Next, `N=C(N)c1ccc(OCCCCCOc2ccc(C(=N)N)cc2)cc1` (tested in a mixture with another compound): 0.748.
`NCCC1CCCC(CCN)N1` (stereo not given): the fold change was found to be 1.24.
As to `Nc1ccn([C@@H]2O[C@H](CO)[C@@H](O)[C@@H]2O)c(=O)n1`, the fold change was 1.55.
For `CCCCCC(O)c1cccc(OCc2ccc3ccccc3n2)c1` (stereo not given), the fold change was 1.06 and 0.946.
`N=c1c[n+](N2CCOCC2)[n-]o1`: the fold change is 2.22 and 1.55.
The result for `Nc1ccccc1NC(=O)CCCCCCC(=O)Nc1ccccc1` reads 0.802; that for `N=c1ccn2c(n1)OC1[C@@H](O)[C@@H](CO)O[C@H]12` (stereo not given in full), 1.55.
On to `CCOC(=O)C12CC1/C(=N/O)c1ccccc1O2` (stereo not given), for which the fold change was found to be 2.7.
Next, `C#C[C@]1(O)CCC2C3C(C)CC4=C(CCC(=O)C4)C3CC[C@@]21C` (stereo not given in full): 1.5; `O=C(O)CCC(=O)N1CCCC1C(=O)O` (stereo not given): 1.16.
For `N.N.N.N.N.N.N.N.N.N.N.N.N.N.O.O.[Cl-].[Cl-].[Cl-].[Cl-].[Cl-].[Cl-].[Ru+4].[Ru+5].[Ru+5]`, the fold change was found to be 0.871.
Consider `O=C1O/C(=C/Br)CCC1c1cccc2ccccc12` (stereo not given), for which the fold change is 0.87.
Next, `NC[C@H]1O[C@@H](n2cnc3c(N)ncnc32)[C@H](O)[C@@H]1O`: 1.37; `CC[C@@]1([C@@H]2O[C@@H]([C@H]3O[C@@](O)(CO)[C@H](C)C[C@@H]3C)C[C@@H]2C)CC[C@H]([C@]2(C)CC[C@]3(C[C@H](O)[C@@H](C)[C@@H]([C@@H](C)[C@@H](OC)C(C)C(=O)O)O3)O2)O1` (stereo not given in full): 1.84; `CN(C)C(=O)/N=N/C(=O)N(C)C`: 1.27.
Next, `N#C/C(=C\c1ccc(O)c(O)c1)C(=O)NCCCNC(=O)/C(C#N)=C/c1ccc(O)c(O)c1`: 1.18; `CCC[C@@H]1C[C@@H](C(=O)N[C@@H]([C@H]2O[C@H](SC)[C@H](O)[C@@H](O)[C@@H]2O)[C@@H](C)O)N(C)C1`: 0.967 and 1.36.
Next, `COc1c2c(nc3ccccc13)OC(C(C)(O)CO)C2` (stereo not given): 0.535.
With `CC[C@@H]1Cc2cc(O)ccc2C2=C1c1ccc(O)cc1C[C@H]2CC`, the fold change is 0.93.
Consider `C[N+](C)(C)CCOP(=O)(O)OP(=O)([O-])OC[C@H]1O[C@@H](n2ccc(N)nc2=O)C(O)[C@H]1O` (stereo not given in full), for which the fold change came to 1.19.
Regarding `CCSC(N)=Nc1ccc(C(F)(F)F)cc1`, the fold change worked out at 0.833.
Next, `Nc1nc(SCc2ccc([N+](=O)[O-])cc2)c2ncn([C@@H]3O[C@H](CO)[C@H](O)C3O)c2n1` (stereo not given in full): 0.784; `NCCC(=O)NCCc1cnc[nH]1`: 1.35.
The result for `CC(=O)O[C@H]1CC2(C)[C@@H](C[C@@H](O)[C@H]3[C@@]4(C)CC[C@@H](O)[C@@H](C)[C@@H]4CC[C@@]32C)C1=C(CCC=C(C)C)C(=O)O` (stereo not given in full) reads 1.41; that for `O[C@@H]1[C@@H](O)C=C2CCN3Cc4cc5c(cc4[C@H]1C23)OCO5` (stereo not given in full), 1.09; that for `NC(N)=[N+]1CCc2ccccc2C1`, 1.06.
